miR-122 inh: miR-122 suppressors via Renilla sensor increase, primary screen, cell-based, Huh7 psiCHECK-miR122, Renilla luciferase, single point. 48 h. AID 623901, 2012. 340,000 tested, 0.14% active. activation, % at 12.5 µM;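 active means mean activation of 30% or more, with every replicate also reaching 30%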;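 further: 0% = median of neutral control wells and 100% = median of positive control wells; higher luciferase signal means stronger suppression of miR-122 activity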
Numbers without * were called inactive. Many of the other results were omitted from the sample, so hits are more common in it than they were.

SMILES	miR-122 inh
COc1ccc(NP(=O)(Oc2ccc(Cl)cc2)Oc2ccc(Cl)cc2)cc1OC	-136.5
COc1ccc(C2SCC(=O)Nc3c2c(=O)[nH]n3C2CCCCCC2)cc1 (centres undefined)	37.0*
COc1cc2c(c(OC)c1OC)-c1ccc(O)c(=O)cc1C(NC(C)=O)CC2 (centres undefined)	-96.8
O=c1cc(C2CCNCC2)[nH][nH]1	-155.7
CCOc1ccccc1NC(=O)N1CCC2(CC1)OCCO2	-115.1
Cc1ccc(OP(=O)(Nc2cccc(C)c2)Oc2ccc(C)cc2)cc1	-187.1
CCCCn1nnnc1C(c1cccc(OC)c1OC)N1CCC2(CC1)C(=O)NCN2c1ccccc1 (centres undefined)	-91.7
CN1CCN(c2ccc([N+](=O)[O-])c3no[n+]([O-])c23)CC1	35.1*
CN=C1CN(O)C(c2ccccc2)c2cc(Cl)ccc2N1 (centres undefined)	-111.4
CCN(CC)S(=O)(=O)c1ccc(C)c(NCC(=O)Nc2ccc(C#N)c(Cl)c2)c1	-119.2

Compound activity from PubChem.
